Laboratory results reported in the supplement of paper PMC6522484.
± gives the standard deviation of the averaged measurements.

What was measured:
DLD1 [1] = assay: cell viability (CellTiter-Glo) relative to plate median (fraction of plate median); higher = more viable cells; settings: 5 µM; treatment time 24 h; reporter: 7TFP
Summary of the method: (§1)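 Cells were seeded in 384-well plates; these were colorectal cancer lines stably transduced with lentiviral 7TFP or TCF4/Wnt firefly luciferase reporters. After 24 h, library compounds went in at a final 5 µM, and exposure lasted 24 h. Parallel plates were then read for firefly luciferase or CellTiterGlo luminescence, each well normalised to its plate median, with two independent replicates averaged.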

HCT116 = assay: as above; settings: 5 µM; treatment time 24 h; reporter: TCF4/Wnt
Summary of the method: as §1

SW480 [2] = assay: as above; settings: 5 µM; treatment time 24 h; reporter: 7TFP
Summary of the method: as §1

DLD1 [3] = assay: TCF/Wnt firefly luciferase reporter signal relative to plate median (fraction of plate median); higher = higher Wnt reporter signal; settings: 5 µM; treatment time 24 h; reporter: 7TFP
Summary of the method: as §1

SW480 [4] = assay: as above; settings: 5 µM; treatment time 24 h; reporter: 7TFP
Summary of the method: as §1

`O=C(O)c1cc(=O)c2ccccc2o1` was tested, and the cell viability (DLD1 [1]) was 0.859 ± 0.082, the cell viability (HCT116) was 0.961 ± 0.11 and the cell viability (SW480 [2]) was 0.987 ± 0.014. The “TCF/Wnt firefly luciferase reporter signal” value (DLD1 [3]) was 0.909 ± 0.12 and the “TCF/Wnt firefly luciferase reporter signal” value (SW480 [4]) was 0.993 ± 0.011.

`CC(=O)Oc1cc(C)c2c(c1C(OC(C)=O)OC(C)=O)Oc1c(c(C)c(OC(C)=O)c3c1C(OC(C)=O)OC3=O)OC2=O` (stereo not given) gave a cell viability (DLD1 [1]) of 0.969 ± 0.044, a cell viability (HCT116) of 0.975 ± 0.025 and a cell viability (SW480 [2]) of 0.943 ± 0.064. For the same molecule, the “TCF/Wnt firefly luciferase reporter signal” value (DLD1 [3]) was 0.993 ± 0.081 and the “TCF/Wnt firefly luciferase reporter signal” value (SW480 [4]) was 1.18 ± 0.099.

With `Nc1c(Br)cc(Br)cc1CN[C@H]1CC[C@H](O)CC1` the cell viability (DLD1 [1]) was 0.914 ± 0.066, the cell viability (HCT116) was 1.09 ± 0.11 and the cell viability (SW480 [2]) was 0.946 ± 0.029. The “TCF/Wnt firefly luciferase reporter signal” value (DLD1 [3]) was 0.944 ± 0.19 and the “TCF/Wnt firefly luciferase reporter signal” value (SW480 [4]) was 0.887 ± 0.016.

`CC(=O)OCC(=O)[C@H]1CC[C@H]2[C@@H]3CCC4=CC(=O)CC[C@]4(C)[C@H]3CC[C@]12C` was tested, and the cell viability (DLD1 [1]) was 0.952 ± 0.082, the cell viability (HCT116) was 0.961 ± 0.13 and the cell viability (SW480 [2]) was 0.974 ± 0.0014. For the same molecule, the “TCF/Wnt firefly luciferase reporter signal” value (DLD1 [3]) was 1.11 ± 0.05 and the “TCF/Wnt firefly luciferase reporter signal” value (SW480 [4]) was 0.93 ± 0.059.

For `Cc1cc(=O)n(-c2ccccc2)n1C`, the cell viability (DLD1 [1]) was 1.03 ± 0.081, the cell viability (HCT116) was 0.94 ± 0.026 and the cell viability (SW480 [2]) was 1.01 ± 0.034. The “TCF/Wnt firefly luciferase reporter signal” value (DLD1 [3]) was 1.11 ± 0.2 and the “TCF/Wnt firefly luciferase reporter signal” value (SW480 [4]) was 1.075 ± 0.0071.

In the case of `O=C(CCCN1CC=C(n2c(=O)[nH]c3ccccc32)CC1)c1ccc(F)cc1`, the cell viability (DLD1 [1]) is reported as 0.995 ± 0.0071, the cell viability (HCT116) is reported as 0.868 ± 0.025 and the cell viability (SW480 [2]) is reported as 0.994 ± 0.023. The “TCF/Wnt firefly luciferase reporter signal” value (DLD1 [3]) was 0.829 ± 0.061 and the “TCF/Wnt firefly luciferase reporter signal” value (SW480 [4]) was 0.895 ± 0.088.

For `COc1c(O)cc2oc3cc(O)c(CC=C(C)C)c(O)c3c(=O)c2c1CC=C(C)C` [alpha-MANGOSTIN], the cell viability (DLD1 [1]) was 1.055 ± 0.0071, the cell viability (HCT116) was 1.15 ± 0.021 and the cell viability (SW480 [2]) was 1.01 ± 0.015. The “TCF/Wnt firefly luciferase reporter signal” value (DLD1 [3]) was 1.04 ± 0.24 and the “TCF/Wnt firefly luciferase reporter signal” value (SW480 [4]) was 0.941 ± 0.076.

`CC(CN1c2ccccc2Sc2ccccc21)N(C)C` (stereo not given) gave a cell viability (DLD1 [1]) of 1.09 ± 0.05, a cell viability (HCT116) of 1.1 ± 0.064 and a cell viability (SW480 [2]) of 1.08 ± 0.014. For the same molecule, the “TCF/Wnt firefly luciferase reporter signal” value (DLD1 [3]) was 1.05 ± 0.15 and the “TCF/Wnt firefly luciferase reporter signal” value (SW480 [4]) was 1.115 ± 0.0071.

For `O=C(OCc1ccccc1)c1ccccc1`, the cell viability (DLD1 [1]) was 1.03 ± 0.035, the cell viability (HCT116) was 0.996 ± 0.062 and the cell viability (SW480 [2]) was 0.928 ± 0.029. For the same molecule, the “TCF/Wnt firefly luciferase reporter signal” value (DLD1 [3]) was 0.954 ± 0.14 and the “TCF/Wnt firefly luciferase reporter signal” value (SW480 [4]) was 0.999 ± 0.1.

In the case of `CO[C@@H]1[C@@H](OC(N)=O)[C@@H](O)[C@H](Oc2ccc3c(O)c(NC(=O)c4ccc(O)c(CC=C(C)C)c4)c(=O)oc3c2C)OC1(C)C`, the cell viability (DLD1 [1]) is reported as 0.988 ± 0.088, the cell viability (HCT116) is reported as 0.8935 ± 0.005 and the cell viability (SW480 [2]) is reported as 1.004 ± 0.0085. The “TCF/Wnt firefly luciferase reporter signal” value (DLD1 [3]) was 1.27 ± 0.05 and the “TCF/Wnt firefly luciferase reporter signal” value (SW480 [4]) was 1.14.

`CN(N=O)C(=O)N[C@H]1C(O)O[C@H](CO)[C@@H](O)[C@@H]1O` (mixture of isomers) gave a cell viability (DLD1 [1]) of 0.999 ± 0.03, a cell viability (HCT116) of 1.03 ± 0.064 and a cell viability (SW480 [2]) of 1.08 ± 0.021. The “TCF/Wnt firefly luciferase reporter signal” value (DLD1 [3]) was 0.962 ± 0.15 and the “TCF/Wnt firefly luciferase reporter signal” value (SW480 [4]) was 1.005 ± 0.0071.

`CC1(C)S[C@@H]2[C@H](NC(=O)[C@H](N)c3ccc(O)cc3)C(=O)N2[C@H]1C(=O)O` was tested, and the cell viability (DLD1 [1]) was 0.928 ± 0.049, the cell viability (HCT116) was 1.02 ± 0.067 and the cell viability (SW480 [2]) was 0.95 ± 0.016. The “TCF/Wnt firefly luciferase reporter signal” value (DLD1 [3]) was 1.11 ± 0.092 and the “TCF/Wnt firefly luciferase reporter signal” value (SW480 [4]) was 1.01.

Molecule `O=C(COc1ccc(Cl)cc1)N1CCN(Cc2ccc3c(c2)OCO3)CC1` has a cell viability (DLD1 [1]) of 0.9755 ± 0.0064, a cell viability (HCT116) of 0.893 ± 0.03 and a cell viability (SW480 [2]) of 1.035 ± 0.0071. The “TCF/Wnt firefly luciferase reporter signal” value (DLD1 [3]) was 0.865 ± 0.18 and the “TCF/Wnt firefly luciferase reporter signal” value (SW480 [4]) was 0.921 ± 0.018.

`CC[C@H](C)C(=O)O[C@H]1C[C@H](O)C=C2C=C[C@H](C)[C@H](CC[C@@H](O)C[C@@H](O)CC(=O)O)[C@H]21` showed a cell viability (DLD1 [1]) of 1.03 ± 0.014, a cell viability (HCT116) of 1.02 ± 0.028 and a cell viability (SW480 [2]) of 0.989 ± 0.0028. The “TCF/Wnt firefly luciferase reporter signal” value (DLD1 [3]) was 1.04 ± 0.076 and the “TCF/Wnt firefly luciferase reporter signal” value (SW480 [4]) was 0.928 ± 0.16.

Molecule `CCc1cnn2c(NCc3ccc[n+]([O-])c3)cc(N3CCCC[C@H]3CCO)nc12` [Dinaciclib] has a cell viability (DLD1 [1]) of 0.99 ± 0.042, a cell viability (HCT116) of 0.779 ± 0.069 and a cell viability (SW480 [2]) of 1.32 ± 0.12. The “TCF/Wnt firefly luciferase reporter signal” value (DLD1 [3]) was 0.57 ± 0.12 and the “TCF/Wnt firefly luciferase reporter signal” value (SW480 [4]) was 0.789 ± 0.035.

For `NC(=O)c1ncn([C@@H]2O[C@H](CO)[C@@H](O)[C@H]2O)c1N`, the cell viability (DLD1 [1]) was 0.989 ± 0.03, the cell viability (HCT116) was 0.947 ± 0.055 and the cell viability (SW480 [2]) was 0.949 ± 0.04. The “TCF/Wnt firefly luciferase reporter signal” value (DLD1 [3]) was 1 ± 0.012 and the “TCF/Wnt firefly luciferase reporter signal” value (SW480 [4]) was 0.927 ± 0.044.

`NCCCCC(=O)O` was tested, and the cell viability (DLD1 [1]) was 0.9365 ± 0.0021, the cell viability (HCT116) was 0.981 ± 0.098 and the cell viability (SW480 [2]) was 1.03 ± 0.021. The “TCF/Wnt firefly luciferase reporter signal” value (DLD1 [3]) was 1.06 ± 0.19 and the “TCF/Wnt firefly luciferase reporter signal” value (SW480 [4]) was 0.9645 ± 0.00071.

For `CC(=O)O[C@H]1C[C@@H](OC(C)=O)C(C)(C)C2CC(=O)[C@]3(C)C(CC[C@@]4(C)[C@H](c5ccoc5)OC(=O)[C@H]5O[C@]543)[C@]21C` (stereo not given in full), the cell viability (DLD1 [1]) was 0.983 ± 0.0099, the cell viability (HCT116) was 0.998 ± 0.046 and the cell viability (SW480 [2]) was 1.02 ± 0.076. The “TCF/Wnt firefly luciferase reporter signal” value (DLD1 [3]) was 1.06 ± 0.11 and the “TCF/Wnt firefly luciferase reporter signal” value (SW480 [4]) was 1.03 ± 0.028.

`COc1cc2c(cc1OC)[C@@H]1C(=O)c3ccc4c(c3O[C@@H]1CO2)C=CC(C)(C)O4` showed a cell viability (DLD1 [1]) of 1.09 ± 0.021, a cell viability (HCT116) of 0.79 ± 0.14 and a cell viability (SW480 [2]) of 1.02 ± 0.094. For the same molecule, the “TCF/Wnt firefly luciferase reporter signal” value (DLD1 [3]) was 0.9 ± 0.1 and the “TCF/Wnt firefly luciferase reporter signal” value (SW480 [4]) was 0.884.

With `C[C@]12CC[C@@H]3c4ccc(OS(=O)(=O)O)cc4CC[C@H]3[C@@H]1CCC2=O` the cell viability (DLD1 [1]) was 1.03 ± 0.035, the cell viability (HCT116) was 1.12 ± 0.014 and the cell viability (SW480 [2]) was 1 ± 0.014. The “TCF/Wnt firefly luciferase reporter signal” value (DLD1 [3]) was 1.24 ± 0.21 and the “TCF/Wnt firefly luciferase reporter signal” value (SW480 [4]) was 1.23 ± 0.028.
